Assays:
Experiment in all cases: DAPPL (digital affinity profiling via proximity ligation, sequencing); 10 mM Tris-HCl pH 7.5, 50 mM NaCl, 1 mM DTT, 4% glycerol, room temperature, 30 min; GST-TFs on glutathione beads, 16-mer random dsDNA library, 0.1% formaldehyde crosslink after washing; high values mean tight binding
Conditions in all cases: protein: recombinant; tags: N-terminal GST; dsDNA, one strand shown
FLI1 = target: T1, FLI1 (Homo sapiens, UniProt Q01543 1-452)
T1 sequence: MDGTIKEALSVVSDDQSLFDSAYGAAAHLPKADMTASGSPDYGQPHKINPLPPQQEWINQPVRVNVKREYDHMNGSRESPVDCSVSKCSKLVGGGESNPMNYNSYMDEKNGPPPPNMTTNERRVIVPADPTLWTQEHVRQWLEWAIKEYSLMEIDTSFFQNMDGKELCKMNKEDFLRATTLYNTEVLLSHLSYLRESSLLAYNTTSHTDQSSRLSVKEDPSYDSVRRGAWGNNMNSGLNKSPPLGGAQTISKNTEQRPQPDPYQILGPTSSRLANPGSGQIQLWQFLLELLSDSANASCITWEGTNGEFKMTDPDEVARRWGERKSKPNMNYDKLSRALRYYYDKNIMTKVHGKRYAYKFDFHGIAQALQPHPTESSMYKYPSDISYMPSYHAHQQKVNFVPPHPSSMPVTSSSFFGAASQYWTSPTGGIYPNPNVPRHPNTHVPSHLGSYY
How it was run: (§1)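 Each value of binding signal is a hexamer's read frequency for a factor divided by the same hexamer's frequency in the tag-only sample. Barcoded, bead-captured GST fusions of human transcription factors made in yeast were pooled with that sample and incubated with 200 nmole of a random double-stranded 16-mer DNA library in Tris/NaCl/DTT/glycerol buffer at room temperature for 30 min. Washing, 0.1% formaldehyde crosslinking, proximity ligation, PCR and Illumina NextSeq500 sequencing followed.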

ELK1 = target: T2, ELK1 (Homo sapiens, UniProt P19419 1-428)
T2 sequence: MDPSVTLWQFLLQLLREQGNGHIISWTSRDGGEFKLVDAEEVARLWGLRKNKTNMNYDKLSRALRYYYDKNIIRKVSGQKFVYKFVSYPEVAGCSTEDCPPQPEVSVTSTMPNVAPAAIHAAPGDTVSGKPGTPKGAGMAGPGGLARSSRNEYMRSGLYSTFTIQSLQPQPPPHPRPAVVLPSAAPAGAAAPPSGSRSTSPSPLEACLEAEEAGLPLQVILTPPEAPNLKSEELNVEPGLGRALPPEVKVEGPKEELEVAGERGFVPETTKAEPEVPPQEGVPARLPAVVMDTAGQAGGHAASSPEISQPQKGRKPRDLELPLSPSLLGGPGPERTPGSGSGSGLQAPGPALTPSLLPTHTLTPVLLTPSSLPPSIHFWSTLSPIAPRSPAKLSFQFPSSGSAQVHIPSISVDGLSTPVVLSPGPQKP
How it was run: as §1

GABPA = target: T3, GABPA (Homo sapiens, UniProt Q06546 1-454)
T3 sequence: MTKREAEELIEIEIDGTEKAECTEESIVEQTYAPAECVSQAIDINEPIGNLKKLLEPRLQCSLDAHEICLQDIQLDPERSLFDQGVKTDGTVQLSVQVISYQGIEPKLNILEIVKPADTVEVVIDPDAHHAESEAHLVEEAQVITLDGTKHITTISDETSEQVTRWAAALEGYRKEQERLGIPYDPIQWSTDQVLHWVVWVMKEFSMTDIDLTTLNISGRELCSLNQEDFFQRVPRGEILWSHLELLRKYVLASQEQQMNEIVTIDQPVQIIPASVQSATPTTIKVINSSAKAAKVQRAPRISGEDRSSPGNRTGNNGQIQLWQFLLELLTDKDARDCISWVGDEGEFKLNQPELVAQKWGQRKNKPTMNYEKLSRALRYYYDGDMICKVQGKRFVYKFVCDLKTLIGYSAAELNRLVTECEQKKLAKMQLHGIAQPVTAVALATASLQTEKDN
How it was run: as §1

ERG = target: T4, ERG (Homo sapiens, UniProt P11308 1-479)
T4 sequence: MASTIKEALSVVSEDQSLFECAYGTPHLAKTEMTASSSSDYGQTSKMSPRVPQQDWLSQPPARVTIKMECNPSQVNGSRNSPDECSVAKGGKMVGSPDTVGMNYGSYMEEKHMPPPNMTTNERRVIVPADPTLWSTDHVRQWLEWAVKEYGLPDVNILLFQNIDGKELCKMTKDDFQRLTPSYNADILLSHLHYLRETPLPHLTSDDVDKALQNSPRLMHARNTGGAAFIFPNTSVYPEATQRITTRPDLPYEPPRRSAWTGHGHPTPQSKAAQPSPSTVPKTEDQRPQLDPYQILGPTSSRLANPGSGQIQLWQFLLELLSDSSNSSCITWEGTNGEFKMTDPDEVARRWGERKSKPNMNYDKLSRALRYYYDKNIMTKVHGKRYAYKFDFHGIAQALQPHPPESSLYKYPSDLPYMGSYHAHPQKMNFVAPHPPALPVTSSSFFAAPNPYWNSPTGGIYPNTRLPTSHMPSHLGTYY
How it was run: as §1

ELF1 = ELF1 (Homo sapiens, UniProt P32519 1-619)
How it was run: as §1

EHF = target: T5, EHF (Homo sapiens, UniProt Q9NZC4 1-300)
T5 sequence: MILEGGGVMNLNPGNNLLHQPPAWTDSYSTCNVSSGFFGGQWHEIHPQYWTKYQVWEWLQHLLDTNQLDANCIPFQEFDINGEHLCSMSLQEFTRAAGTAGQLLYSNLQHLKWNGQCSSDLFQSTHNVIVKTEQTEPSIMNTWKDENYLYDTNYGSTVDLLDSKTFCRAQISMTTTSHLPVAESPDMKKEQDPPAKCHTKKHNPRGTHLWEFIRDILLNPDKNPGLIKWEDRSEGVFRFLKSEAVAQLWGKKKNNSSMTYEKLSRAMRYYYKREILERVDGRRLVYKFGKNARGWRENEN
How it was run: as §1

SPI1 = SPI1 (Homo sapiens, UniProt P17947 1-270)
How it was run: as §1

SPIB = SPIB (Homo sapiens, UniProt Q01892 1-262)
How it was run: as §1

ELK3 = target: T6, ELK3 (Homo sapiens, UniProt P41970 1-407)
T6 sequence: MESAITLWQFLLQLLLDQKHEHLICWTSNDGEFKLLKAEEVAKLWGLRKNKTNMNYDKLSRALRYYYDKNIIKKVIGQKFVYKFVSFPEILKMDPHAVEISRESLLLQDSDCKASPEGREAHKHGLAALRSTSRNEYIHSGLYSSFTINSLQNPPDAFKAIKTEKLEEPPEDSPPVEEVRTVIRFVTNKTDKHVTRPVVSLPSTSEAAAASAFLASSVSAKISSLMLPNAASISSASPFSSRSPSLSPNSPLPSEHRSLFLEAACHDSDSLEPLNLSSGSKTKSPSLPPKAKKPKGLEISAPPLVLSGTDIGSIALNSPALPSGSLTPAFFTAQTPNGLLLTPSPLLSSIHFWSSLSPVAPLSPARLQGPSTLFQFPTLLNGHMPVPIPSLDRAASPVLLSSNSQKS
How it was run: as §1

FEV = target: T7, FEV (Homo sapiens, UniProt Q99581 1-238)
T7 sequence: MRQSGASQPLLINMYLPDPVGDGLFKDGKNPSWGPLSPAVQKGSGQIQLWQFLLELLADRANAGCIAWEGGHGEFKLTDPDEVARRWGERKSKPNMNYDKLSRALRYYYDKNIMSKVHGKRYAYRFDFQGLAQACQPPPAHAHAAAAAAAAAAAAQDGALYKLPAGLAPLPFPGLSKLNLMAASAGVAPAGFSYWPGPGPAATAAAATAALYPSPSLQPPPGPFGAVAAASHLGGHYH
How it was run: as §1

ETV5 = ETV5 (Homo sapiens, UniProt P41161 1-510)
How it was run: as §1

SPIC = target: T8, SPIC (Homo sapiens, UniProt Q8N5J4 1-248)
T8 sequence: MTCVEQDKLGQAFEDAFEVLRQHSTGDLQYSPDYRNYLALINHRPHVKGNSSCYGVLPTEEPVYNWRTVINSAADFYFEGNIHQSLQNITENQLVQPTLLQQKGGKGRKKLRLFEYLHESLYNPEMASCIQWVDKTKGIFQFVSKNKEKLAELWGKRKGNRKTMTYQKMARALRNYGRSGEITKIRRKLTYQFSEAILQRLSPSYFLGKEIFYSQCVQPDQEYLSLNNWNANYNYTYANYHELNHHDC
How it was run: as §1

ELF4 = ELF4 (Homo sapiens, UniProt Q99607 1-663)
How it was run: as §1

ELK4 = target: T9, ELK4 (Homo sapiens, UniProt P28324-2 1-405)
T9 sequence: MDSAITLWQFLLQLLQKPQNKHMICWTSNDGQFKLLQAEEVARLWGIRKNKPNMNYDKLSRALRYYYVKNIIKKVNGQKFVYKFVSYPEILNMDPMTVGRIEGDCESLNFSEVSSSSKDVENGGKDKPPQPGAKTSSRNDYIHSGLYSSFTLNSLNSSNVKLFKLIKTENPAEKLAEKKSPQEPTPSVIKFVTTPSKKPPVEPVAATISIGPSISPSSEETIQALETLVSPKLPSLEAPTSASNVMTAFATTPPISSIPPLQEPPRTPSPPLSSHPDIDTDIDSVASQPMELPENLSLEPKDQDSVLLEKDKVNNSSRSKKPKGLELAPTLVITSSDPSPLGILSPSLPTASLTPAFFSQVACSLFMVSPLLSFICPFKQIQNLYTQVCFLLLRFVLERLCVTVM
How it was run: as §1

ETV2 = target: T10, ETV2 (Homo sapiens, UniProt O00321 1-342)
T10 sequence: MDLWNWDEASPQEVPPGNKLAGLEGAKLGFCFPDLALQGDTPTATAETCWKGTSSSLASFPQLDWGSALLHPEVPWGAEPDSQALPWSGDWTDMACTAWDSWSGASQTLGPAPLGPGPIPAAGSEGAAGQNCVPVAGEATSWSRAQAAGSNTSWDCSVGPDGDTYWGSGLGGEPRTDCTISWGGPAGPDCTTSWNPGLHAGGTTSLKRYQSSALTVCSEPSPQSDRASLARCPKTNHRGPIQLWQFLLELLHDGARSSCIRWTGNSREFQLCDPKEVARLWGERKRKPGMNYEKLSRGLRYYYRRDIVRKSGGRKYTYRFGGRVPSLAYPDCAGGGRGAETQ
How it was run: as §1

ELF3 = target: T11, ELF3 (Homo sapiens, UniProt P78545 1-371)
T11 sequence: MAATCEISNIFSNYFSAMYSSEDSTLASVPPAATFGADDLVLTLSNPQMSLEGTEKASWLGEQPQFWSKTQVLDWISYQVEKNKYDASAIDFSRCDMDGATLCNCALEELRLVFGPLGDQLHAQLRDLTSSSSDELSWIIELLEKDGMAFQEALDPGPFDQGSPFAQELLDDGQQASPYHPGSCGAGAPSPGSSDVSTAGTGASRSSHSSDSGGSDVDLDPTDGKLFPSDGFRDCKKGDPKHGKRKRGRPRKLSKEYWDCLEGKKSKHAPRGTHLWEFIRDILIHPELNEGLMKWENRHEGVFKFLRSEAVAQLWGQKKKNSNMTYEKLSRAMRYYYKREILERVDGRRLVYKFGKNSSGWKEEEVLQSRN
How it was run: as §1

ETV1 = ETV1 (Homo sapiens, UniProt P50549 1-477)
How it was run: as §1

Chain of SPIB (Q01892 whole entry): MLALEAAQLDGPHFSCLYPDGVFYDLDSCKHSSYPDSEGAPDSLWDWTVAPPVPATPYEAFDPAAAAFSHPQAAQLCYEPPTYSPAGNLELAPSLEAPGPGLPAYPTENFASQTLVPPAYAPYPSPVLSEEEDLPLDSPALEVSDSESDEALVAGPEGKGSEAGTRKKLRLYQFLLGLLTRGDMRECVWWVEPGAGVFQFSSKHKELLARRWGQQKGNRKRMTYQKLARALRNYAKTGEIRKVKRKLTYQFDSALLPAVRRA
Chain of ETV5 (P41161 whole entry): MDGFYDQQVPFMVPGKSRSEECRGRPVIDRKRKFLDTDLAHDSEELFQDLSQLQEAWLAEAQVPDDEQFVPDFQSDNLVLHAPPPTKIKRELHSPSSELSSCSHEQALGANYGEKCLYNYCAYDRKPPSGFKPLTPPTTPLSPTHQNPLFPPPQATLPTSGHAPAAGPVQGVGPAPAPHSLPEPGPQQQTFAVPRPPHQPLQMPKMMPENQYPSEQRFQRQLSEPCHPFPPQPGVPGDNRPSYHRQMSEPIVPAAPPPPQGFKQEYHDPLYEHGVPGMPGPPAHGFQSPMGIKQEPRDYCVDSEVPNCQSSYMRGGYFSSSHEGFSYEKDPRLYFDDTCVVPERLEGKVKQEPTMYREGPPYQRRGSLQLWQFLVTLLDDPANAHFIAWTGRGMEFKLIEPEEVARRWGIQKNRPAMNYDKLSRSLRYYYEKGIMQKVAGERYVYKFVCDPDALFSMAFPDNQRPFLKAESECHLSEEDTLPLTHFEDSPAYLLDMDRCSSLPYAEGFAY
Chain of ETV1 (P50549 whole entry): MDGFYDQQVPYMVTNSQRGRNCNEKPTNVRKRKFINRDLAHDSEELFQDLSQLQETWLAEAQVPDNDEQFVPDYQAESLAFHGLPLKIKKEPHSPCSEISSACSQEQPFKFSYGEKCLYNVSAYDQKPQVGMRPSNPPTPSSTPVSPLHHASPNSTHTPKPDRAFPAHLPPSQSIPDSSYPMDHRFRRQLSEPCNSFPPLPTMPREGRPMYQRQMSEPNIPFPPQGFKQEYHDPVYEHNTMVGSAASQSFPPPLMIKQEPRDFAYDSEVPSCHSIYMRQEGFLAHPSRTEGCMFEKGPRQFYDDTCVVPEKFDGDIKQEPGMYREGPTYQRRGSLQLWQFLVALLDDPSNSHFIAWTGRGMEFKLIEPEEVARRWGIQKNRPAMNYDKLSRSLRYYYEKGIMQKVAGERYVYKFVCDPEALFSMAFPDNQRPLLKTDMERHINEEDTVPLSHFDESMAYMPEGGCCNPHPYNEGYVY
Chain of ELF1 (P32519 whole entry): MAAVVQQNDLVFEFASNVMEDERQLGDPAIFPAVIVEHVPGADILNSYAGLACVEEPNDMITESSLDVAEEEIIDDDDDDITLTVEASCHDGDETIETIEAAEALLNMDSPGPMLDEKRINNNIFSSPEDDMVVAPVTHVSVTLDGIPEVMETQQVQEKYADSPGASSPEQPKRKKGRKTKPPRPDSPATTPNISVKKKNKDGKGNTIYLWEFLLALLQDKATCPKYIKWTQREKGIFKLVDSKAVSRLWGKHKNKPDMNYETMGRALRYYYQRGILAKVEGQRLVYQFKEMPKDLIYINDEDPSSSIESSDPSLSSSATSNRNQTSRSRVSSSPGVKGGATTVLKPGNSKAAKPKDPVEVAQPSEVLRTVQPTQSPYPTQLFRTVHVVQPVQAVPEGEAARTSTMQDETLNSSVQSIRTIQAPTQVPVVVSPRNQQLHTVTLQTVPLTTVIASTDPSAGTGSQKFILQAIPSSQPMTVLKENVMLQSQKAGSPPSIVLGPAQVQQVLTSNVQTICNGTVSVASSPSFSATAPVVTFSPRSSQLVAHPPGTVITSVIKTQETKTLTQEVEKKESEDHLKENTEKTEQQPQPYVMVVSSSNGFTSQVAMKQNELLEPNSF
Chain of ELF4 (Q99607 whole entry): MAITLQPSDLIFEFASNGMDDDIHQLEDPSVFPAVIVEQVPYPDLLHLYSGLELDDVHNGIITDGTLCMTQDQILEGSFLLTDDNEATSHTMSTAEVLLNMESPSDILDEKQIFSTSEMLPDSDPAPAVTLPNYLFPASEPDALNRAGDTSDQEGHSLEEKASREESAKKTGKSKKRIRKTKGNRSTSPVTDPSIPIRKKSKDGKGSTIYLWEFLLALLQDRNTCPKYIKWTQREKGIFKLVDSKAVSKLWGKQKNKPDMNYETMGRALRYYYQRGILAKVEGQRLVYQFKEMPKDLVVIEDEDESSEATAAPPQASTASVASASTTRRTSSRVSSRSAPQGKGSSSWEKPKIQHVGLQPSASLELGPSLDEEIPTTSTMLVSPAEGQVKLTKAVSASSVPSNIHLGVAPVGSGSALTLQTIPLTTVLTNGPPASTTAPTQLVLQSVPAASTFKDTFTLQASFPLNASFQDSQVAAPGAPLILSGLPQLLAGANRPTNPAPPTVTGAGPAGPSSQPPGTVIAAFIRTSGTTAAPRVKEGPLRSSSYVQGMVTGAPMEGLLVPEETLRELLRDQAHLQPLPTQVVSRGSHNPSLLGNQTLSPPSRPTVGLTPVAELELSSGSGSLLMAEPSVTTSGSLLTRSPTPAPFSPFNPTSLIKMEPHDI

Sequence | binding signal (FLI1) | binding signal (ELK1) | binding signal (GABPA) | binding signal (ERG) | binding signal (ELF1) | binding signal (EHF) | binding signal (SPI1) | binding signal (SPIB) | binding signal (ELK3) | binding signal (FEV) | binding signal (ETV5) | binding signal (SPIC) | binding signal (ELF4) | binding signal (ELK4) | binding signal (ETV2) | binding signal (ELF3) | binding signal (ETV1)
CACAAC | 1.24 fold enrichment (6-mer frequency, TF over GST control) | 1.24 fold enrichment (6-mer frequency, TF over GST control) | 1.3 fold enrichment (6-mer frequency, TF over GST control) | 1.25 fold enrichment (6-mer frequency, TF over GST control) | 1.28 fold enrichment (6-mer frequency, TF over GST control) | 1.21 fold enrichment (6-mer frequency, TF over GST control) | 1.21 fold enrichment (6-mer frequency, TF over GST control) | 1.23 fold enrichment (6-mer frequency, TF over GST control) | 1.22 fold enrichment (6-mer frequency, TF over GST control) | 1.31 fold enrichment (6-mer frequency, TF over GST control) | 1.24 fold enrichment (6-mer frequency, TF over GST control) | 1.25 fold enrichment (6-mer frequency, TF over GST control) | 1.23 fold enrichment (6-mer frequency, TF over GST control) | 1.25 fold enrichment (6-mer frequency, TF over GST control) | 1.19 fold enrichment (6-mer frequency, TF over GST control) | 1.3 fold enrichment (6-mer frequency, TF over GST control) | 1.2 fold enrichment (6-mer frequency, TF over GST control)
CGGAAA | 1.89 fold enrichment (6-mer frequency, TF over GST control) | 2.13 fold enrichment (6-mer frequency, TF over GST control) | 1.88 fold enrichment (6-mer frequency, TF over GST control) | 2.63 fold enrichment (6-mer frequency, TF over GST control) | 1.87 fold enrichment (6-mer frequency, TF over GST control) | 2.31 fold enrichment (6-mer frequency, TF over GST control) | 1.89 fold enrichment (6-mer frequency, TF over GST control) | 2.22 fold enrichment (6-mer frequency, TF over GST control) | 2.28 fold enrichment (6-mer frequency, TF over GST control) | 3.21 fold enrichment (6-mer frequency, TF over GST control) | 2.32 fold enrichment (6-mer frequency, TF over GST control) | 1.94 fold enrichment (6-mer frequency, TF over GST control) | 1.84 fold enrichment (6-mer frequency, TF over GST control) | 1.55 fold enrichment (6-mer frequency, TF over GST control) | 2 fold enrichment (6-mer frequency, TF over GST control) | 2.13 fold enrichment (6-mer frequency, TF over GST control) | 2.17 fold enrichment (6-mer frequency, TF over GST control)

From paper PMC7862700, “An all-to-all approach to the identification of sequence-specific readers for epigenetic DNA modifications on cytosine”
